This note sets out measurements from PubChem BioAssay.

Active and inactive are the calls of the source.

Assay [1] deals with Plasmodium falciparum Sir2 (PF13_0152, Sir2A). The assay can be described thus: pfSir2 binders on small-molecule microarrays, primary screen, biochemical, small-molecule microarray, 635 nm fluorescence (AID 1098).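 Further: score merges spot fluorescence intensity with its signal-to-noise ratio.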 The conditions noted are these: small-molecule microarray binding, fluorescence 635 nm; higher = more signal.
The nature of assay [2]: small-molecule microarray binders of probe aDKK1, primary screen, biochemical, biotinylated probe, 635/667 nm fluorescence (AID 1099).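 Further: score merges 667nm spot fluorescence with signal to noise across triplicate slides.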 The conditions noted are these: higher = more signal.
Assay [3] is described as follows: small-molecule microarray binders of probe aCHRDL2, primary screen, biochemical, biotinylated probe, 635/667 nm fluorescence (AID 1100). The conditions noted are these: higher = more signal.
Assay [4] is described as follows: splicing luciferase reporter signal modulators, primary screen, spliceosome inhibition project, cell-based, HEK293, splice +/- reporter (AID 1101).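 Further: HEK293 cells carrying a splicing-competent luciferase reporter gene; test concentration not given here.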 The conditions noted are these: luminescence, 24 h, higher = more signal, called active from +8 up or from −8 down. For orientation: In a reporter assay the amount or activity of a reporter protein is the signal.
The target in assay [5] is Fibroblast growth factor 10 (Homo sapiens) (UniProt O15520). The assay can be described thus: FGF10 binders on small-molecule microarrays, primary screen, biochemical, small-molecule microarray, 635 nm fluorescence (AID 1102). The conditions noted are these: FGF10 binding, fluorescence 635 nm, higher = more signal.
In assay [6] the test system is glycogen synthase kinase-3 (GSK3A per assay name; protocol says GSK3B). The experiment in a line: GSK3 binders on small-molecule microarrays, primary screen, biochemical, small-molecule microarray, 635 nm fluorescence, GSK3A (AID 1103). Further: the record names both GSK3A and GSK3B. The conditions noted are these: small-molecule microarray binding, fluorescence 635 nm; higher = more signal.
Assay [7] addresses Epidermal growth factor receptor (Homo sapiens) (UniProt P00533). The experiment in a line: EGFR binders on small-molecule microarrays, primary screen, biochemical, small-molecule microarray, 635 nm fluorescence (AID 1104).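 Further: score merges 667 nm emission intensity with spot signal to noise over triplicate slides.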 The conditions noted are these: EGFR binding, higher = more signal.
Assay [8] deals with Follistatin-related protein 3 (Homo sapiens) (UniProt O95633). The experiment in a line: FSTL3 binders on small-molecule microarrays, primary screen, biochemical, small-molecule microarray, 635 nm fluorescence (AID 1105).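 Further: score merges emission near 667 nm and signal to noise per printed spot across three slides.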 The conditions noted are these: FSTL3 binding, higher = more signal.
Assay [9] deals with Dickkopf-related protein 1 (Homo sapiens) (UniProt O94907). The experiment in a line: DKK1 binders on small-molecule microarrays, primary screen, biochemical, small-molecule microarray, 635 nm fluorescence scan (AID 1106).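 Further: score merges emission near 667 nm with signal to noise over three replicate slides.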 The conditions noted are these: DKK1 binding, higher = more signal.
Assay [10] has as its system Inhibin beta A chain (activin A). The assay can be described thus: INHBA (activin A) binders on microarrays, primary screen, biochemical, small-molecule microarray, 635 nm fluorescence scan (AID 1107).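 Further: mouse activin A protein probed at 4.33 µg/mL on printed slides; score merges bound-protein fluorescence near 667 nm with spot signal-to-noise.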 The conditions noted are these: small-molecule microarray binding, higher = more signal.
Assay [11] relates to Human papillomavirus type 1a protein E7 (residues 44-93). The experiment in a line: HPV1a E7 fragment binders on microarrays, primary screen, biochemical, small-molecule microarray, residues 44-93, 635 nm fluorescence (AID 1108).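 Further: E7 fragment applied at 1 µg/mL in TBST for 1 h at 4 C; score combines spot fluorescence with its signal to noise ratio.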 The conditions noted are these: small-molecule microarray binding, fluorescence 635 nm; higher = more signal.
The nature of assay [12]: modulators of HCV replicon luciferase signal, primary screen, HCV replication inhibitor project, Huh7 cells, luciferase reporter (AID 1109).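 Further: huh7 hepatoma cells harbouring a luciferase neomycin HCV replicon reporter; luciferase luminescence as measure of HCV replicon replication; test concentration not given here.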 The conditions noted are these: 48 h, higher = more signal. A general note: In antiviral work, replicon cells carry a viral genome segment that copies itself.
Assay [13] concerns the target Left-right determination factor 2 (Homo sapiens) (UniProt O00292). The experiment in a line: LEFTY2 binders on small-molecule microarrays, primary screen, biochemical, small-molecule microarray, 635 nm fluorescence scan (AID 1110). The conditions noted are these: LEFTY2 binding, higher = more signal.
For assay [14], the target named is Calmodulin-1 (Homo sapiens) (UniProt P0DP23). The experiment in a line: CALM1 binders on microarrays, EGTA buffer, profiling panel, biochemical, small-molecule microarray, Cy5-labelled CALM1 (AID 1111).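 Further: labelled calmodulin applied in Tris saline Tween buffer holding calcium plus EGTA and DTT.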 The conditions noted are these: Cy5-CALM1 binding fluorescence, higher = more signal.
Assay [15] shares this target. The assay can be described thus: calcium-bound CALM1 binders on microarrays, profiling panel, artefact control for SMM control-protein annotation, biochemical, small-molecule microarray, Cy5-labelled CALM1, plus calcium (AID 1112).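 Further: score merges spot fluorescence with signal to noise from triplicate slides.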 The conditions noted are these: Cy5-CALM1 binding fluorescence, higher = more signal.
Assay [16] can be described thus: small-molecule microarray binders of probe aWnt5a, primary screen, biochemical, biotinylated probe, 635/667 nm fluorescence (AID 1113).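 Further: score merges 667 nm fluorescence intensity with signal-to-noise per printed feature.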 The conditions noted are these: higher = more signal.
Assay [17] is described as follows: small-molecule microarray binders of probe aShh, primary screen, biochemical, biotinylated probe, 635/667 nm fluorescence (AID 1114).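 Further: probe is biotin-labelled aShh protein from a stem cell growth factor screen; measures binding of labelled protein to compounds printed on the slide; score merges feature fluorescence at 667 nm with signal-to-noise.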 The conditions noted are these: higher = more signal.
Assay [18] in a line: small-molecule microarray binders of probe aNog, primary screen, biochemical, biotinylated probe, 635/667 nm fluorescence (AID 1115).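 Further: probe is biotinylated aNog protein used at 0.15 µg/mL for 1 h at 4 C; z-score combines 667 nm fluorescence of each spot with its signal to noise.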 The conditions noted are these: higher = more signal.
The target of assay [19] is Torsin-1A-interacting protein 1 (Homo sapiens) (UniProt Q5JTV8). The assay can be described thus: LAP1 binders from COS7 cell lysate, primary screen, small-molecule microarray, 635/667 nm fluorescence (AID 1116). The conditions noted are these: COS7-hLAP1 lysate binding, 635 nm fluorescence, higher = more signal.
For assay [20], the target named is Alpha-bungarotoxin (Bungarus multicinctus) (UniProt P60615). The experiment in a line: alpha-bungarotoxin binders on microarray, profiling panel, artefact control for SMM control protein annotation, biochemical, small-molecule microarray, Alexa647 label, 635/667 nm fluorescence (AID 1117). The conditions noted are these: alpha-BTX-A647 binding fluorescence, higher = more signal.
Sequence of Alpha-bungarotoxin (Bungarus multicinctus) (P60615 whole entry, looked up): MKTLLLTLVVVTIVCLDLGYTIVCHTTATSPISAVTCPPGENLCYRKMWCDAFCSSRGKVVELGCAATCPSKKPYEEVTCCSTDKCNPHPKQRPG

Sequence of Dickkopf-related protein 1 (Homo sapiens) (O94907 whole entry, looked up): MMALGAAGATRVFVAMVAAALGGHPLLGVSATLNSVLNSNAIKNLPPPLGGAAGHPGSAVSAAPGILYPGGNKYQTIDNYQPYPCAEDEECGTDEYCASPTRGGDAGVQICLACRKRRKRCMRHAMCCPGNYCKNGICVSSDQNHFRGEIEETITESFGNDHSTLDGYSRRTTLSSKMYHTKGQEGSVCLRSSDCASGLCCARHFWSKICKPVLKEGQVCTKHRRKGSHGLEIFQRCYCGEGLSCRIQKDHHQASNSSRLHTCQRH
Sequence of Follistatin-related protein 3 (Homo sapiens) (O95633 whole entry, looked up): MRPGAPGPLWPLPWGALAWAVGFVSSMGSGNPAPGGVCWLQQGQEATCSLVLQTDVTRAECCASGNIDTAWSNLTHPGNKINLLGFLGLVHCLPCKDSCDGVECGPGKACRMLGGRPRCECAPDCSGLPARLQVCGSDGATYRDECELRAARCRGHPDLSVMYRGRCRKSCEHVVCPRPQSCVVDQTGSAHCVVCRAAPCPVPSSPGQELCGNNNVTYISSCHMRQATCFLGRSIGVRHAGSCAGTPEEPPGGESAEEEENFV
Sequence of Fibroblast growth factor 10 (Homo sapiens) (O15520 whole entry, looked up): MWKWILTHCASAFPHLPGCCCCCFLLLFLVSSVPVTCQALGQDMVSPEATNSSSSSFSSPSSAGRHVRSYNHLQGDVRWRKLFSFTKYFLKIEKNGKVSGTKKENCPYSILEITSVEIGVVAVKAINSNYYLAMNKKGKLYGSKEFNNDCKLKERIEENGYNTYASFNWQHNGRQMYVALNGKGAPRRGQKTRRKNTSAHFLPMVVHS
Sequence of Torsin-1A-interacting protein 1 (Homo sapiens) (Q5JTV8 whole entry, looked up): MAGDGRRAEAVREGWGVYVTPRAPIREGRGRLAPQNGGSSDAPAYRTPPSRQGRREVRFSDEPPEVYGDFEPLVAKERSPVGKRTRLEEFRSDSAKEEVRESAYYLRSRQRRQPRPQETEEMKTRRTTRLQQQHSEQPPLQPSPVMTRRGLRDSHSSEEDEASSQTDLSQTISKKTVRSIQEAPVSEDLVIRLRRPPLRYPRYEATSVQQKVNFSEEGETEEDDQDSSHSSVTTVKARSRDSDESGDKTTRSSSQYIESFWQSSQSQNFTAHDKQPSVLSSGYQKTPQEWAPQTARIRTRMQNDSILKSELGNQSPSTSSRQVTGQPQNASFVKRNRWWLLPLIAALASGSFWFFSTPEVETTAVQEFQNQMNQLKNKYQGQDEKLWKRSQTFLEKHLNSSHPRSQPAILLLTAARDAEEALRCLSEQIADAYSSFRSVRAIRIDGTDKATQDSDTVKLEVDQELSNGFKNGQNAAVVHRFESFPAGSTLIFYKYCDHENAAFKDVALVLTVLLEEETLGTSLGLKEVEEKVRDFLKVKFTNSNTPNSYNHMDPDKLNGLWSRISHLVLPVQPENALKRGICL
Sequence of Left-right determination factor 2 (Homo sapiens) (O00292 whole entry, looked up): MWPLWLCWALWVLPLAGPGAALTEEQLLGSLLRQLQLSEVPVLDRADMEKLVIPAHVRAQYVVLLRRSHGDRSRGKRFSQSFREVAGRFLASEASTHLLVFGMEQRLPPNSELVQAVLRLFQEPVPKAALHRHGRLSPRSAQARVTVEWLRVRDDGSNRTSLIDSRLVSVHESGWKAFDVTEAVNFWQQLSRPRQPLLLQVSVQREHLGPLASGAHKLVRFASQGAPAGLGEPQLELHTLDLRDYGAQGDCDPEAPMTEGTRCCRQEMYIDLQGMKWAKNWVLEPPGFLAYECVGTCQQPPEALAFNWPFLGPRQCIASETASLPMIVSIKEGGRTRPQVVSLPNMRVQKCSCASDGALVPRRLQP
Sequence of Epidermal growth factor receptor (Homo sapiens) (P00533 whole entry, looked up): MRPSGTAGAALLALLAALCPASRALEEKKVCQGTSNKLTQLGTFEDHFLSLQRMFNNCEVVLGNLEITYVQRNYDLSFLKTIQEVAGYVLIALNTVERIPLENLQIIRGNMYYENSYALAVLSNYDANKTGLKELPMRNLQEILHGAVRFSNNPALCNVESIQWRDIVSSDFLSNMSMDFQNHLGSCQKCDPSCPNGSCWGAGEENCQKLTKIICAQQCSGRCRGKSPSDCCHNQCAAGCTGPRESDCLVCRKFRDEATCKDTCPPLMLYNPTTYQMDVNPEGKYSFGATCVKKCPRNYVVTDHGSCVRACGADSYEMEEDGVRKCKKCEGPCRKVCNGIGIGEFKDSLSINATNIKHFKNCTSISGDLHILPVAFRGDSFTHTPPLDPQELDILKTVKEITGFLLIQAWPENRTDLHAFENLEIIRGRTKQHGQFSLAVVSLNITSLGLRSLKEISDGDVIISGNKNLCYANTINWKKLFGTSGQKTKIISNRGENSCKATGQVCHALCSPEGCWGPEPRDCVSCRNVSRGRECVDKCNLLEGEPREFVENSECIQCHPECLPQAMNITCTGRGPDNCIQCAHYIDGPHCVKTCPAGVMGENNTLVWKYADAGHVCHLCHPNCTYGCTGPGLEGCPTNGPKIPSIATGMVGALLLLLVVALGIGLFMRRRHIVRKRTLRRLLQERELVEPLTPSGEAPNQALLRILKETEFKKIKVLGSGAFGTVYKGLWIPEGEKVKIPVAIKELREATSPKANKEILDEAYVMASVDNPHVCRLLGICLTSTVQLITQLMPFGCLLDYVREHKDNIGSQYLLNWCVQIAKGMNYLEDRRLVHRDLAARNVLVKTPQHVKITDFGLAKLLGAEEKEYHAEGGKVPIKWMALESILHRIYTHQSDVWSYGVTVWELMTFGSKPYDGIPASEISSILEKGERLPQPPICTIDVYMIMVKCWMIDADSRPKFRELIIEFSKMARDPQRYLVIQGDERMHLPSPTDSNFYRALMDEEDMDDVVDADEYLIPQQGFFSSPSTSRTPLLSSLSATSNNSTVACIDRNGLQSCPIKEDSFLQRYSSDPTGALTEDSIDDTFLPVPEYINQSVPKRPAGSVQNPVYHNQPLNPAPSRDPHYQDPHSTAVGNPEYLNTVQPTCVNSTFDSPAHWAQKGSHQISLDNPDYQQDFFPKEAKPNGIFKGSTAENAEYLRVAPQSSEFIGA

For `CN1CCc2nc(-c3ccccc3)c(-c3ccccc3)cc2C1`, the composite z-score in [1] is -0.0565; in assay [2], -0.284; in [3], -0.225; in [5], 0.486; in assay [6] it was 0.256; in [7], 0.134. Besides, the composite z-score in [8] is 0.359; in assay [9], 0.503; in assay [10], 0.334; in assay [11], 0.321; in assay [13] it was 0.47; in [14], -0.174. In addition, the composite z-score in [15] is -0.414; in assay [16], -0.0239; in assay [17], 0.204; in [18] it was -0.287; in [19], 0.269; in assay [20], 0.127. Besides, the z-score in assay [4] was 0.0199 (inactive); in [12], 0.179.

`CC(CCN1CCc2nc(-c3ccccc3)c(-c3ccccc3)cc2C1)=NO[C@@H](C)c1cc(-c2c(C)cc(C)cc2C)no1`: the composite z-score was 0.655 in assay [1]; -0.0029 in [2]; 0.77 in assay [3]; -0.567 in [5]; -0.725 in [6]; -0.345 in [7]. In addition, the composite z-score in assay [8] was -0.601; in [9], -0.524; in assay [10], 0.5; in assay [11], -0.324; in [13], -0.372; in assay [14] it was 0.445. Further, the composite z-score in [15] was -0.0323; in [16], -0.256; in assay [17], -0.428; in assay [18], -0.0211; in assay [19] it was -0.0029; in assay [20] it was 1.33. Further, the z-score in [4] was -1.56 (inactive); in [12], -1.47.

With `COc1ccc(COC(=O)NN=C2C[C@@H](O)[C@@H](O)[C@@H]3[C@@H]4C(=O)N(C[C@@H]5CCCO5)C(=O)[C@@H]4CC[C@@H]23)cc1`, the composite z-score was 1.06 in assay [1]; -0.288 in [2]; -0.241 in [3]; 1.01 in assay [5]; 0.0003 in assay [6]; -0.127 in [7]. The composite z-score in [8] is -0.139; in assay [9], 0.0237; in assay [10], 0.203; in assay [11], 0.222; in [13] it was 0.179; in assay [14], 0.342. Also, the composite z-score in [15] is -0.636; in [16], -0.172; in assay [17], -0.0793; in assay [18], -0.0496; in assay [19], 0.411; in [20], 0.915. Besides, the z-score in assay [4] is -0.00678 (inactive); in assay [12] it was 0.778.

Regarding `COC(=O)[C@@H]1CC[C@H](C)[C@@H](c2ccc(Br)cc2)N1`, the composite z-score in [1] was -0.725; in [2] it was 0.297; in [3], 0.321; in [5] it was -0.0529; in assay [6], -0.879; in assay [7] it was 0.377. For the same compound, the composite z-score in [8] is -0.391; in assay [9], 0.187; in assay [10] it was 0.894; in assay [11] it was -1.28; in assay [13], 0.0281; in assay [14], -0.0261. Besides, the composite z-score in assay [15] is 0.394; in assay [16], 0.0375; in [17], 0.261; in assay [18], 0.101; in assay [19] it was 0.488; in [20] it was 0.234. Also, the z-score in [4] was -0.181 (inactive); in assay [12], -0.178.

For `C=CC[C@@H]1C=C[C@H](ON=CC[C@@H]2C=C[C@H](OC(C)=O)[C@@H](COC(C)=O)O2)[C@@H](CO)O1`, the composite z-score in assay [1] is 1.01; in assay [2], 0.182; in assay [3] it was -0.293; in assay [5] it was 0.262; in [6] it was 0.765; in assay [7], 0.661. For the same compound, the composite z-score in assay [8] was 1.17; in assay [9] it was 0.764; in assay [10] it was 0.211; in [11], 1.25; in assay [13] it was 0.514; in [14], 0.501. Also, the composite z-score in [15] is -0.0909; in assay [16], 0.423; in [17] it was 0.113; in assay [18], -0.467; in assay [19] it was 0.223; in [20], 1.86. Besides, the values for the z-score in assay [4] and in assay [12] were 0.743 (inactive) and 0.563, respectively.

With `CC(C)=CCCC(C)=CCON=C1C[C@@H](O)[C@@H](O)[C@@H]2[C@@H]3C(=O)N(c4cccc(Oc5ccccc5)c4)C(=O)[C@@H]3CC[C@H]12`, the composite z-score was 0.0643 in [1]; -0.183 in [2]; -0.2 in [3]; 0.411 in [5]; 0.286 in assay [6]; 0.348 in assay [7]. Besides, the composite z-score in [8] came to 0.751; in assay [9] it was 0.419; in assay [10], 0.657; in assay [11], 1.32; in [13], 0.323; in assay [14], 0.322. Also, the composite z-score in [15] was 0.321; in [16] it was -0.148; in [17], 0.0483; in assay [18], -0.0129; in assay [19], 0.173; in [20], -0.0168. For the same compound, the values for the z-score in assay [4] and in [12] were 0.467 (inactive) and 0.237, respectively.
